# Measured values from PubChem BioAssay (NCATS).
# Inconclusive results are not listed. Entries that show only a call come without a potency. Unmarked numbers belong to inactive results. Calls of active or inactive are those of the source. Calls come from the whole dose curve; as a rule, active = well fitted curve in the direction sought with a large enough effect; inconclusive = small, poorly fitted or top-dose-only effect, or another doubt; inactive = no such curve, though single readings can be large; an effect the other way counts as inactive or inconclusive. Where a SMILES comes first, the peptide text is derived from it. [ ]: non-standard residue; d: D form. The star is where a group is joined. Nle = CCCC[C@H](N)C(=O)O; Cbz = O=C(OCc1ccccc1)*; CH2F = FC*
# Key:
# [1] = tested on: Zika virus NS2B-NS3 protease; assay: Primary screen GU AMC qHTS for Zika virus inhibitors (AID 1347154); conditions: Zika NS2B-NS3 unlinked protease, AMC fluorogenic substrate; series mostly up to 54.1 µM; note: nearly all actives have a fitted effect of over 70% in size; note: potency is the fitted concentration of half-maximal effect
# Method in brief: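 Unlinked Zika NS2B hydrophilic domain/NS3 protease domain noncovalent complex (25 nM final) in 10 mM Tris-HCl pH 8.0, 0.01% Tween 20, with AMC peptide substrate. Fluorescence (ex 340, em 450 nm) change over 15 min, room temperature; percent inhibition fitted to 4-parameter Hill equation.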
# [2] = Primary qHTS for small molecule stabilizers of the endoplasmic reticulum resident proteome: Secreted ER Calcium Modulated Protein (SERCaMP) assay (AID 1508630); conditions: SH-SY5Y GLuc-SERCaMP (Gaussia luciferase released on ER calcium loss) secretion, thapsigargin, luminescence; series mostly up to 38.4 µM
# Method in brief: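 GLuc-SERCaMP-expressing SH-SY5Y cells, pretreated 16 h with compound, are challenged with thapsigargin to empty ER calcium stores; after 4 h, coelenterazine is added directly to the medium and luminescence is imaged.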
Compound,Potency [1],Potency [2],"activity change, negative = inhibition [1]","activity change, negative = inhibition [2]"
O=C(O)/C=C1\CCCc2ccccc2C1O (centres undefined),inactive,inactive,–,–
CC(C)=CCN1CCC2(CCc3ccccc32)CC1,inactive,inactive,–,–
COc1cc2ncnc(Nc3ccc(Cl)cc3F)c2cc1OC,inactive,inactive,–,–
CCCC(=O)Nc1nc2c(ncn2[C@@H]2O[C@H]3COP(=O)(O)O[C@@H]3[C@@H]2OC(=O)CCC)c(=O)[nH]1,inactive,inactive,–,–
CC(C)[C@H]1c2ccc(F)cc2CC[C@@]1(CCN(C)CCCc1nc2ccccc2[nH]1)OC(=O)C1CC1,inactive,inactive,–,–
CCCCCCCC/C=C\CCCCCCCC(=O)OC[C@@H](O)COP(=O)(O)O,–,–,20.5% [at 6.83 µM],-10.9% [at 3.88 µM]
CC(C)C(N)C(=O)O (centres undefined),inactive,inactive,–,–
COc1cccc2c1C(=O)c1c(O)c3c(c(O)c1C2=O)C[C@@](O)(C(=O)CO)C[C@@H]3O[C@@H]1C[C@H](N)[C@H](O)[C@H](C)O1,inactive,inactive,–,–
CCC1Cc2cc(O)ccc2C2=C1c1ccc(O)cc1CC2CC (centres undefined),3.77 µM (active),inactive,–,–
N#Cc1ccccc1OCC(O)CNCCNC(=O)Nc1ccccc1 (centres undefined),inactive,inactive,–,–
CNC(=S)NCCCCc1cnc[nH]1,inactive,inactive,–,–
CNc1ncnc2c1ncn2[C@H]1C[C@H](O)[C@@H](CO)O1,inactive,inactive,–,–
NCCNC(=O)Cc1ccc(NC(=O)Cc2ccc(Nc3ncnc4c3ncn4[C@@H]3O[C@H](CO)[C@@H](O)[C@H]3O)cc2)cc1,inactive,inactive,–,–
COc1ccccc1C1(O)CCN(CCCn2c3ccccc3c3ccccc32)CC1,inactive,inactive,–,–
CCCCc1nc2ccn(CC(=O)N(C)C)c(=O)c2n1Cc1ccc(-c2ccccc2-c2nn[nH]n2)cc1,inactive,inactive,–,–
COC(=O)c1csc(C(=O)c2c[nH]c3ccccc23)n1,inactive,inactive,–,–
O=C(O)[C@@H]1CN[C@@H](C(=O)O)C1,inactive,inactive,–,–
CC(=O)OCOC(c1ccc2ccccc2c1)P(=O)(OCOC(C)=O)OCOC(C)=O (centres undefined),inactive,inactive,–,–
C=CCn1c(=O)c2c(nc(-c3ccccc3)n2C)n(C)c1=O,inactive,inactive,–,–
CC1=C(C(=O)OC(C)C)[C@@H](c2cccc3nonc23)C([N+](=O)[O-])=C(C)N1,inactive,inactive,–,–
CN(C)C(=O)n1nnnc1Cc1ccc(-c2ccccc2)cc1,inactive,inactive,–,–
CC(C)c1cnc(NC(=O)Cc2ccccc2)s1,inactive,inactive,–,–
COC(C)(C)CCCC(C)C/C=C/C(C)=C/C(=O)O (centres undefined),inactive,inactive,–,–
CC[C@]1(O)C[C@@H]2CN(CCc3c([nH]c4ccccc34)[C@@](C(=O)OC)(c3cc4c(cc3OC)N(C)C3[C@]45CCN4CC=C[C@](CC)(C45)[C@@H](OC(C)=O)[C@]3(O)C(=O)OC)C2)C1 (some centres undefined),inactive,inactive,–,–
C=C1CC2COC(=O)C2(Cc2ccc3ccccc3c2)C1 (centres undefined),inactive,inactive,–,–
CC/C=C\C/C=C\C/C=C\CCCCCCCCCC(=O)O,–,–,1.1% [at 6.83 µM],4.31% [at 3.88 µM]

Compound,Potency [1],Potency [2],"activity change, negative = inhibition [1]","activity change, negative = inhibition [2]"
CCCCCCCC/C=C\CCCCCCCC(=O)OC[C@H](CO)OC(C)=O,–,–,16.8% [at 6.83 µM],-28% [at 3.88 µM]
CC1=C(/C=C/C(C)=C/C=C/C(C)=C\CO)C(C)(C)CCC1,inactive,inactive,–,–
O=C(O)COc1ccc(OCCNC[C@H](O)COc2ccccc2)cc1,inactive,inactive,–,–
C[N+]1(Cc2ccccc2)CCC(C(=O)OCC2CCCC2)CC1 (centres undefined),inactive,inactive,–,–
c1ccc(Oc2nc(NC3CCCCC3)c3[nH]cnc3n2)cc1,inactive,inactive,–,–
COc1ccc(-n2[nH]c3c4c(ncc3c2=O)CCCCC4)cc1,inactive,inactive,–,–
N[C@@H](C(=O)O)[C@@H](CC(=O)O)c1ccc(Cl)cc1,inactive,inactive,–,–
C[C@@H](Cc1ccccc1)Nc1ncnc2c1ncn2[C@@H]1O[C@H](CO)[C@@H](O)[C@H]1O,inactive,inactive,–,–
Cc1ccc(/C=C2/CNC/C(=C\c3ccc(C)cc3)C2=O)cc1,inactive,inactive,–,–
CC1=C(/C=C/C(=C/C=C/C(C)=C/C(=O)O)c2ccc(C)cc2)C(C)(C)CCC1,inactive,inactive,–,–
CC(N)COC(=O)C(CCCCN)NC(=O)Cc1c(-c2ccc3ccccc3c2)[nH]c2c1ccc1ccccc12 (centres undefined),inactive,inactive,–,–
COC(=O)[C@H]1C2CC3c4[nH]c5ccccc5c4CCN3CC2CC[C@@H]1O (some centres undefined),inactive,inactive,–,–
CNCC(=O)NCC(=O)N[C@@H](Cc1ccccc1)C(=O)N[C@@H](CC(C)C)C(=O)O (HELM PEPTIDE1{[Sar].G.F.L}$$$$V2.0),–,–,7.91% [at 6.83 µM],-6.57% [at 3.88 µM]
CCCCCCCCCCCCCCCCCCOC[C@H](COP(=O)([O-])OCC[N+](C)(C)C)OC(C)=O,–,–,10.6% [at 6.83 µM],33.9% [at 3.88 µM]
CCCC[C@@H](C=O)NC(=O)[C@H](CC(C)C)NC(=O)[C@H](CC(C)C)NC(C)=O (Ac-Leu-Leu-[Nle]-aldehyde),inactive,inactive,–,–
CC(C)n1cnc2c(NCc3ccccc3)nc(NCCO)nc21,inactive,inactive,–,–
Cn1cnc2c(ncn2[C@@H]2O[C@H](CO)[C@@H](O)[C@H]2O)c1=N,inactive,inactive,–,–
H-LVVYPWTQR-OH,–,–,5.8% [at 6.83 µM],18.2% [at 3.88 µM]
CC[C@@H](C)[C@@H](CO[C@@H](Cc1ccccc1)C(=O)N[C@@H](CCS(C)(=O)=O)C(=O)OC(C)C)NC[C@@H](N)CS,inactive,inactive,–,–
CCCCCCCCCC(=O)N[C@H](CN1CCOCC1)[C@H](O)c1ccccc1,–,–,6.71% [at 6.83 µM],9.26% [at 3.88 µM]
Nc1cc(N2CCCCC2)nc(N)[n+]1OS(=O)(=O)[O-],inactive,inactive,–,–
CCCCCCCC/C=C\CCCCCCCCOC[C@H](COP(=O)([O-])OCC[N+](C)(C)C)OC(C)=O,–,–,11.8% [at 6.83 µM],-15.7% [at 3.88 µM]
CCCCCCCCCCC/C=C\C/C=C\CCCC(=O)O,–,–,7.9% [at 6.83 µM],-21.5% [at 3.88 µM]
CCCCCCCC/C=C\C/C=C\C/C=C\CCCC(=O)O,–,–,-5.55% [at 6.83 µM],18.3% [at 3.88 µM]
NC(C(=O)O)[C@H](O)C(=O)O (some centres undefined),inactive,inactive,–,–
[C-]#[N+]c1cc(-c2ccncc2)c(C)[nH]c1=O,inactive,inactive,–,–

Compound,Potency [1],Potency [2],"activity change, negative = inhibition [1]","activity change, negative = inhibition [2]"
COC(=O)C[C@H](NC(=O)[C@H](C)NC(=O)[C@@H](NC(=O)OCc1ccccc1)C(C)C)C(=O)CF (Cbz-Val-Ala-Asp(OMe)-CH2F),inactive,inactive,–,–
CCCCC[C@H](O)/C=C/[C@@H]1[C@@H](C/C=C\CCCC(=O)O)[C@@H](O)C[C@@H]1O,–,–,11.6% [at 6.83 µM],-25.7% [at 3.88 µM]
CC(N)(C(=O)O)c1ccc(-c2nn[nH]n2)cc1 (centres undefined),inactive,inactive,–,–
CCCCC[C@H](O)/C=C/[C@@H]1[C@@H](CC(=O)CCCCC(=O)O)[C@@H](O)C[C@H]1O,–,–,7.57% [at 6.83 µM],35.8% [at 3.88 µM]
CCCCC/C=C\C/C=C\C/C=C\C=C\[C@@H](O)CCCC(=O)O,–,–,0.663% [at 0.59 µM],-9.05% [at 0.478 µM]
CC[N+]1(C)C2CCC1CC(OC(=O)[C@H]1CCC(C(=O)OC3CC4CCC(C3)[N+]4(C)CC)(c3ccccc3)c3ccccc31)C2 (some centres undefined),inactive,inactive,–,–
Nc1nc2c(ncn2[C@@H]2O[C@H](COP(=O)(O)OP(=O)(O)O)[C@@H](O)[C@H]2O)c(=O)[nH]1,inactive,inactive,–,–
CC1=C(/C=C/C(C)=C/C=C/C(C)=C/C(=O)O)C(C)(C)CCC1O (centres undefined),inactive,inactive,–,–
CS(=O)(=O)Nc1c(O)ccc2c1CCCC2C1=NCCN1 (centres undefined),inactive,inactive,–,–
CC1(C)Oc2ccc(C#N)cc2[C@@H](OC2=CC(=O)CC2)[C@@H]1O,inactive,inactive,–,–
CC(C)ON(CC(=O)NO)S(=O)(=O)c1ccc(-c2ccccc2)cc1,inactive,inactive,–,–
COC1C(O)C(CO)OC1n1cnc2c(NC3CCCCC3)ncnc21 (centres undefined),inactive,inactive,–,–
Nc1c(S(=O)(=O)O)cc(Nc2ccc(Cl)cc2)c2c1C(=O)c1ccccc1C2=O,inactive,inactive,–,–
O=C(Nc1ccccc1)C12CC1/C(=N\O)c1ccccc1O2 (centres undefined),inactive,inactive,–,–
Nc1ncnc2c1ncn2[C@H]1O[C@@H](CSCC[C@@H](N)C(=O)O)[C@H](O)[C@@H]1O,inactive,inactive,–,–
CCCCC/C=C\C\C=C/C=C/C=C/[C@@H](SCC(NC(C)=O)C(=O)O)[C@@H](O)CCCC(=O)O (some centres undefined),–,–,13.7% [at 0.59 µM],-5.72% [at 0.478 µM]
CCC(N)(C(=O)O)c1ccc(C(=O)O)cc1 (centres undefined),inactive,inactive,–,–
Nc1ncnc2c1ncn2[C@@H]1O[C@H](COP(=O)(O)OP(=O)(O)OC[C@H]2OC(O)[C@H](O)[C@@H]2O)[C@@H](O)[C@H]1O (some centres undefined),inactive,inactive,–,–
CCCCC/C=C\C\C=C/C=C/C=C/[C@@H](SC[C@H](NC(=O)CC[C@H](N)C(=O)O)C(=O)NCC(=O)O)[C@@H](O)CCCC(=O)O,–,–,8.51% [at 0.59 µM],-14.5% [at 0.478 µM]
CCCCC/C=C\C/C=C\C/C=C\C/C=C\CCCC(=O)O[C@@H](CO)COC(=O)CCCCCCCCCCCCCCCCC,–,–,6.26% [at 6.83 µM],-0.0647% [at 3.88 µM]
CCCCCCCCCCCCC/C=C/[C@@H](O)[C@H](CO)NC(=O)CCCCCCC,–,–,11.7% [at 6.83 µM],18.1% [at 3.88 µM]
C[C@H](CC[C@@H]1OC1(C)C)C1CC[C@H]2[C@@H]3CC=C4C[C@@H](O)CC[C@]4(C)[C@H]3CC[C@]12C (some centres undefined),inactive,inactive,–,–
Cc1ccccc1N1CCN(S(=O)(=O)CC23CCC(CC2NC(=O)C(N)CCS(C)(=O)=O)C3(C)C)CC1 (centres undefined),inactive,inactive,–,–
COc1c(C=O)c(O)cc2c1C(=O)c1ccccc1C2=O,inactive,inactive,–,–
Nc1nc2c(ncn2[C@@H]2O[C@H](COP(=O)(O)OP(=O)(O)OP(=O)(O)O)[C@@H](O)C2O)c(=O)[nH]1 (some centres undefined),inactive,inactive,–,–
